This is part of a sample that, as a whole, favours compounds with a hit. Of some 83,000 tested, about 20% had one in any assay.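 Negative percent growth values reflect cell death: -40 means 40% of the cells present at the start died, and -100 means all died.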 A number with no mark means an inactive call. Activity calls are given as the source filed them. The calls were made as follows: active = growth percent below 10; inactive = the rest.

Test systems include SK-MEL-2 melanoma; SN12C renal; UO-31 renal; TK-10 renal; ACHN renal; CAKI-1 renal; A498 renal; CCRF-CEM leukemia; MOLT-4 leukemia.
What all share (test): NCI-60 one-dose screen, 48 h (100 = growth as untreated, 0 = no growth, -100 = all killed)
What all share (settings): 10 µM

`Cn1cnc([N+](=O)[O-])c1/C=C1\Oc2ccc(Cl)cc2C1=O`: the growth in the assay on SK-MEL-2 melanoma was 82.2%; in the assay with SN12C renal, 98.9%; with UO-31 renal, 48.3%; with TK-10 renal it was 98.2%; with ACHN renal, 79.4%; with CAKI-1 renal, 78.1%. The growth in the assay on A498 renal is 98.4%; with CCRF-CEM leukemia it was 33.7%; with MOLT-4 leukemia, 49.3%.

With `CCC(O)c1ccc(Br)cc1NC(=O)c1cccc(Cl)c1` (centres undefined), the growth in the assay with SK-MEL-2 melanoma was 34%; in the assay on SN12C renal it was 18.7%; in the assay with UO-31 renal, -11.6% (active); in the assay with TK-10 renal it was 41.9%; with ACHN renal, 15.6%; with CAKI-1 renal it was 7.99% (active). Also, the figures for the growth in the assay on A498 renal, with CCRF-CEM leukemia and in the assay on MOLT-4 leukemia were 25.3%, 6.46% (active) and 10.1%, respectively.

In the case of `CC(=O)O[C@H]1CC[C@@]2(C)[C@@H](CC[C@@H]3[C@@H]2CC[C@]2(C)C=C(C=O)C[C@@H]32)C1`, the growth was 73.7% with SK-MEL-2 melanoma; 58.9% in the assay with SN12C renal; 93% with UO-31 renal; 120% with TK-10 renal; 95% in the assay with ACHN renal; 91% in the assay with CAKI-1 renal. The values for the growth in the assay on A498 renal, in the assay with CCRF-CEM leukemia and in the assay on MOLT-4 leukemia were 94.9%, -20.8% (active) and -29.1% (active), respectively.

In the case of `Cc1[nH]nc2c(=S)[nH]c(=O)[nH]c12`, the growth in the assay on SK-MEL-2 melanoma is 109%; in the assay on SN12C renal it was 105%; in the assay with UO-31 renal, 93.4%; with TK-10 renal, 108%; in the assay with ACHN renal, 104%; with CAKI-1 renal, 101%. In addition, the growth in the assay on A498 renal is 100%; in the assay with CCRF-CEM leukemia, 97.8%; in the assay on MOLT-4 leukemia, 105%.

`COc1ccc2c(c1)/C(=C/c1cc(OC)c(OC)c(OC)c1)C(=O)N2C`: the growth in the assay with SK-MEL-2 melanoma was 24.3%; in the assay with SN12C renal, 25.3%; in the assay on UO-31 renal, 16.9%; in the assay with TK-10 renal it was 22.1%; in the assay with ACHN renal, 26.9%; in the assay with CAKI-1 renal, -8.56% (active). Also, the figures for the growth with A498 renal, in the assay with CCRF-CEM leukemia and in the assay on MOLT-4 leukemia were 23.4%, 20.4% and 16%, respectively.

As for `Cc1cc(C)c2c(Nc3ncnc4c3sc3nc(C)cc(C)c34)n[nH]c2n1`, the growth was 114% in the assay on SK-MEL-2 melanoma; 99.3% in the assay on SN12C renal; 90.9% in the assay with UO-31 renal; 104% in the assay on TK-10 renal; 93.6% in the assay with ACHN renal; 101% in the assay on CAKI-1 renal. The growth with A498 renal was 92.3%; with CCRF-CEM leukemia, 95.3%; with MOLT-4 leukemia it was 94.1%.

Take `O=S(=O)(O)C1(O)CCCCC1`: the growth with SK-MEL-2 melanoma is 90.1%; in the assay on SN12C renal it was 99.3%; in the assay with UO-31 renal it was 58.9%; in the assay on TK-10 renal it was 169%; in the assay with ACHN renal it was 72.9%; in the assay with CAKI-1 renal, 76%. The results for the growth in the assay on A498 renal, in the assay on CCRF-CEM leukemia and with MOLT-4 leukemia were 112%, 92.8% and 87.9%, respectively.

As to `CCOC(=O)c1ccc(N(C=O)CCC(=O)CCl)cc1`, the growth with SK-MEL-2 melanoma was 15.3%; in the assay with SN12C renal, 7.96% (active); in the assay on UO-31 renal it was -86.3% (active); in the assay on TK-10 renal, -18% (active); in the assay on ACHN renal, -37.4% (active); in the assay with CAKI-1 renal, -19.9% (active). The figures for the growth in the assay with A498 renal, with CCRF-CEM leukemia and in the assay on MOLT-4 leukemia were -13.5% (active), -31.4% (active) and -13.7% (active), respectively.

For the compound `COc1ccc(C(=O)/C=C/c2cc(-c3ccc4c(c3)OCO4)n[nH]2)cc1OC`, the growth in the assay with SK-MEL-2 melanoma was 84.4%; with SN12C renal, 60.3%; with UO-31 renal, 44.4%; in the assay with TK-10 renal it was 62.8%; in the assay with ACHN renal it was 76.3%; in the assay with CAKI-1 renal it was 38.1%. The growth with A498 renal was 41.9%; in the assay with CCRF-CEM leukemia it was 21.6%; in the assay with MOLT-4 leukemia, -9.67% (active).

Take `CCCn1c(=O)c2c(nc(-c3cccc(OCCCCl)c3)n2C)n(CCC)c1=O`: the growth was 75.6% in the assay on SK-MEL-2 melanoma; 37.3% with SN12C renal; 27.8% in the assay on UO-31 renal; 36.5% in the assay with TK-10 renal; 3.03% (active) in the assay on ACHN renal; 43.7% in the assay on CAKI-1 renal. Besides, the growth with A498 renal is -10.8% (active); with CCRF-CEM leukemia it was 86.3%; in the assay on MOLT-4 leukemia it was 73.2%.

As for `Fc1ccc(-c2cc(C(Cl)Cl)no2)cc1`, the growth in the assay with SK-MEL-2 melanoma is 116%; in the assay on SN12C renal it was 97.6%; in the assay on UO-31 renal, 78.7%; in the assay with TK-10 renal, 131%; with ACHN renal, 102%; with CAKI-1 renal, 84.9%. Also, the growth with A498 renal is 99.3%; with CCRF-CEM leukemia, 93.1%; in the assay with MOLT-4 leukemia it was 108%.

For `C/C=C\COc1cc(C)c(Cl)cc1Cl`, the growth in the assay on SK-MEL-2 melanoma is 120%; in the assay on SN12C renal, 94.7%; in the assay on UO-31 renal it was 84.8%; with TK-10 renal, 125%; in the assay with ACHN renal, 128%; with CAKI-1 renal it was 98.8%. The growth was 101% in the assay on A498 renal, 95% with CCRF-CEM leukemia and 108% in the assay with MOLT-4 leukemia.

Turning to `CCc1ccc(-c2nnc(COc3ccc(-c4nc5ccccc5[nH]4)cc3OC)o2)cc1`, the growth in the assay on SK-MEL-2 melanoma was 96.7%; in the assay with SN12C renal it was 21.7%; in the assay on UO-31 renal, 56.8%; with TK-10 renal, 16.7%; in the assay with ACHN renal it was -13.9% (active); in the assay on CAKI-1 renal, 60.1%. Further, the growth is 88.8% in the assay on A498 renal, 61.8% with CCRF-CEM leukemia and 71.8% with MOLT-4 leukemia.

Consider `O=C(Nc1cccc(Cl)c1)Nc1cc2ncncc2cc1OCc1cccc(F)c1`, for which the growth is -24.3% (active) in the assay on SK-MEL-2 melanoma; 21.7% in the assay with SN12C renal; 9.37% (active) in the assay with UO-31 renal; -3.16% (active) in the assay with TK-10 renal; 3.47% (active) in the assay with ACHN renal; 14.6% in the assay on CAKI-1 renal. In addition, the growth is -9.36% (active) with A498 renal, 2.81% (active) in the assay on CCRF-CEM leukemia and 4.84% (active) in the assay with MOLT-4 leukemia.

With `COc1ccc(OC)c([N+](=O)[O-])c1C=O`, the growth with SK-MEL-2 melanoma was 136%; in the assay with SN12C renal it was 101%; in the assay on UO-31 renal, -43.3% (active); with TK-10 renal, 154%; with ACHN renal it was 92.5%; in the assay with CAKI-1 renal it was 72.2%. The growth in the assay on A498 renal was 59.2%; in the assay with CCRF-CEM leukemia, 41.4%; in the assay with MOLT-4 leukemia it was 66.8%.

For the compound `COc1ccc(/C(CS(=O)(=O)c2ccccc2)=N\O)cc1`, the growth was 113% with SK-MEL-2 melanoma; 96.9% in the assay on SN12C renal; 104% in the assay on UO-31 renal; 92.5% in the assay with TK-10 renal; 109% in the assay with ACHN renal; 101% in the assay with CAKI-1 renal. The growth in the assay with A498 renal was 102%; with CCRF-CEM leukemia, 96.3%; in the assay with MOLT-4 leukemia it was 98.4%.

These data come from PubChem BioAssay (NCI).
